Compound activity from PubChem BioAssay.
An excerpt weighted towards active compounds, which were near 5.2% of everything screened.
Tau fibril FP: tau fibrillization inhibition (FP); Potency, µM (highest dose often 57.7 µM), most hits filed as inhibitors; K18 P301L tau heparin fibrillization, Alexa594 FP, 6 h; P10636; actives 0.39% (n = 280,000); also: nearly all actives have a fitted effect of over 55% in size
Target sequence (P10636 561-689 P618L limits assumed): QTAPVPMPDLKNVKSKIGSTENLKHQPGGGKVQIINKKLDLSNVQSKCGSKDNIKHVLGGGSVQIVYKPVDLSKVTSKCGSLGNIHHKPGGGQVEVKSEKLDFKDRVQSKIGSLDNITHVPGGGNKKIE
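Quantitative HTS format: compounds meet 15 uM recombinant K18 P301L tau and Alexa 594-tau tracer in 100 mM sodium acetate pH 7; 20 uM heparin triggers fibrillization at 37 C over 6 hr; FP gives the signal.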
Tau ThT inhib: inhibitors of human tau fibril formation, thioflavin T binding; actives 2.1% (n = 270,000); Potency, µM (titrated, usually from 57.4 µM), most hits filed as inhibitors; recombinant tau K18 P301L, heparin-induced fibrillization, ThT fluorescence; P10636; AID 1460; also: nearly all actives have a fitted effect of over 55% in size
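Aggregation was driven by heparin (20 uM final) acting on recombinant tau […] bearing P301L in 100 mM sodium acetate pH 7; fibrils were detected with Thioflavin T.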
Coupling enz: coupling enzyme interference in Giardia aldolase counter-screen. actives 0.67% (n = 290,000). coupling enzyme system counterscreen, AmpLite Red fluorescence. activity change, negative = inhibition, % at 58.2 µM, hits read low; in the data active = activity change below about -30%
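Final compound at 57.5 uM, incubated 10 min at RT with coupling enzyme reagent (glyceraldehyde-3-phosphate), then 20 min with substrate and AmpLite Red detection. Fluorescence read at 525/598 nm; tests interference with the coupling assay, not aldolase inhibition.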
Tau fluor counter: counter-screen for tau fibril formation inhibitors; AID 1463; tau K18 P301L Alexa594 fluorescence, heparin fibrillization; actives 0.93% (n = 280,000); Potency, µM (doses to about 57.7 µM); also: nearly all actives have a fitted effect of over 55% in size
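Human tau K18 P301L (15 uM unlabeled, 0.24 uM Alexa 594-labeled) in 100 mM sodium acetate pH 7 with 20 uM heparin, 6 hr at 37 C. ThT 30 uM added, 1 hr ambient; Alexa 594 FP and total fluorescence read at 555/632 nm.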
Sfp PPTase inh: blocks B. subtilis Sfp PPTase activity. Q9F4F7. Biochemical Sfp PPTase activity, qHTS. Potency, µM, actives largely listed as inhibitors. actives 3.5% (n = 310,000). AID 1490;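 also: the enzyme is Sfp with the accession as filed and its product quenches rhodamine fluorescence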
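Fluorescence-quenching assay: 15 nM Sfp-PPTase preincubated 15 min at room temperature with compound, then 5 uM rhodamine-CoA and 12.5 uM BHQ-2-labelled YbbR peptide added. Fluorescence (ex 525/em 598 nm) read at start and after 30 min; difference gives rate.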
Hits are given with their value; i = inactive; ? = inconclusive; nt = not tested or not shown; [ ] = remark or other dose. Unless noted, calls follow the shape of the dose curve; as a rule, active = well fitted curve in the direction sought with a large enough effect; inconclusive = small, poorly fitted or top-dose-only effect, or another doubt; inactive = no such curve, though single readings can be large; an effect the other way counts as inactive or inconclusive.

SMILES	Tau fibril FP	Tau ThT inhib	Coupling enz	Tau fluor counter	Sfp PPTase inh
COc1ccc(N2C3=C(CC4=C2CCCC4=O)C(=O)CCC3)cc1	?	?	i	i	i
CCOC(=O)c1ccccc1NC(=O)N1CCC(CN2CCCCC2)CC1	i	i	nt	i	nt
COc1ccc(N2CCN(C(=O)CSc3nc4[nH]ncc4c(=O)n3-c3cccc4ccccc34)CC2)cc1	i	?	i	?	i
CC(=O)c1cccc(Nc2cc(C)nc3nc(-c4ccccc4C)nn23)c1	i	i	nt	i	nt
O=C1C=CC(O)(c2cc(=O)c3c(O)cc(O)cc3o2)C=C1	11.2µM	12.6µM	i	i	?
Cc1cc(C)nc(SCNC(=O)c2ccc(Cl)cc2)n1	i	i	i	i	56µM
CCOC(=O)c1c(C)[nH]c(CCC(=O)Nc2c(C)cccc2CC)c1C	i	i	nt	i	nt
O=c1c2c(-c3ccccc3)csc2ncn1/N=C/c1cccc([N+](=O)[O-])c1O	i	14µM	i	i	i
Cc1ccc(NC(=S)N(CCC(C)C)C(C)c2ccncc2)c(Cl)c1 (stereo not drawn)	i	i	i	i	56µM
COc1ccc(N=Cc2[nH]c3ccccc3c2O)cc1	?	18µM	-38	i	i
CCN(CCNC(=O)Nc1ccc(Cl)cc1)c1ccccc1	i	?	i	16µM[quencher]	i
Cc1ccc(C(=O)Nc2ccccc2Cl)cc1	nt	nt	i	nt	i
CCOC(=O)c1cc2c(=O)n3cccc(C)c3nc2n(Cc2ccco2)c1=NC(=O)c1cccnc1	i	i	i	i	25µM
O=[N+]([O-])c1ccc(-c2cnc(SCc3ccccc3Cl)[nH]2)cc1	i	14µM	i	16µM[quencher]	i
C=CCNC(=S)NNc1nc(N2CCCC2)nc(N2CCCC2)n1	nt	nt	i	nt	39.8µM
CC1/C=C/C=C/C=C/C=C/C=C/C=C/C=C/C(OC2OC(C)C(O)C(N)C2O)CC2O[C@@](O)(CC(O)CC(O)C(O)CCC(O)CC(O)CC(=O)OC(C)[C@H](C)C1O)CC(O)C2C(=O)O (stereo partly drawn)	3.98µM	3.98µM	i	?	i
Cc1ccc(O)c(-c2cc(-c3ccccc3[N+](=O)[O-])[nH]n2)c1	i	?	i	?	i
O=C(O)CC(C(=O)O)N1C(=O)/C(=C/C=C/c2ccco2)SC1=S (stereo not drawn)	?	13µM	i	i	22µM
Oc1ccc(Cl)cc1-c1cc(-c2ccco2)[nH]n1	?	i	i	?	50µM
CC(=O)Nc1ccc(OCC(=O)N2CCC(Cc3ccccc3)CC2)cc1	i	i	i	i	i
CC1=NN(c2nc(-c3ccc(F)cc3)cs2)C(=O)C1	i	?	i	i	i
N=C1/C(=C/c2ccc(-c3cccc(C(=O)O)c3)o2)C(=O)N=C2SC(CC(=O)N3CCOCC3)=NN12	nt	nt	i	nt	i
c1ccc(-c2nc(N3CCOCC3)c3ccccc3n2)nc1	i	i	i	i	14.1µM
Cc1csc(NC(=O)CN(C)S(=O)(=O)c2cccc3cccnc23)n1	i	i	i	i	i
COC(=O)c1ccc(NC(=O)c2c(NCc3ccc(OC)c(OC)c3)sc3c2CCCC3)cc1	i	?	nt	?	nt
SMILES	Tau fibril FP	Tau ThT inhib	Coupling enz	Tau fluor counter	Sfp PPTase inh
Cc1ccccc1NC(=O)c1sc2nc(-c3ccncc3)ccc2c1N	i	5.01µM	nt	10µM[quencher]	nt
CSc1oc(-c2cccs2)nc1S(=O)(=O)c1ccccc1	i	nt	i	i	89µM
Cc1cc(C)c(CSc2ncc(-c3ccc([N+](=O)[O-])cc3)[nH]2)c(C)c1	i	5µM	i	6.3µM[quencher]	i
O=C1c2ccccc2C(=O)c2c1ccc(C(=O)N1CCCCC1)c2NCCO	i	i	i	i	i
Cc1nnc(N/N=C/c2ccc(-c3ccc(Br)cc3)o2)n1N	i	7.9µM	i	?	56µM
COc1ccc(C2=NC3(CCCCCC3)N(CC(=O)Nc3cccc(Cl)c3)C2=O)cc1	?	i	nt	?	nt
CCOc1[nH]c(/N=C/c2ccco2)c(C#N)c1C#N	?	?	i	i	45µM
c1ccc(OCCSc2nnc3sc4ccccc4n23)cc1	i	?	-39	i	i
Nn1c(C2COc3ccccc3O2)n[nH]c1=S (stereo not drawn)	?	?	i	i	7.1µM
COc1ccc(NC(=O)c2c(C)oc3ccc(O)c(CN4CCC(C)CC4)c23)cc1Cl	i	?	nt	i	nt
COc1ccc(-c2cc(C(F)(F)F)nc(SCC(=O)NCC(C)C)n2)cc1OC	i	i	nt	i	nt
CC1=NN(c2nc(-c3ccc(Cl)cc3)cs2)C(=O)C1	i	11.2µM	i	?	i
COc1ccc(/C=C2\SC(=S)N(C(Cc3ccccc3)C(=O)O)C2=O)cc1 (stereo not drawn)	i	?	i	i	i
CC(=O)Nc1ccc(Nc2nc(-c3sc(NC(C)=O)nc3C)cs2)cc1	nt	nt	i	nt	?
CC(=O)Sc1nc(-c2ccccc2)[nH]c1S(=O)(=O)c1ccc(C)cc1	40µM	28µM	i	i	2.5µM
CCOc1ccc(N(CC)S(=O)(=O)c2cc(Br)cc3c2N(C(C)=O)C(C)C3)cc1 (stereo not drawn)	i	i	nt	i	nt
Cc1csc(SCC(=O)NC(=O)NC2CCCC2)n1	i	i	i	i	i
N#Cc1nc(COc2cccc(Cl)c2)oc1NCCc1ccccc1	i	?	nt	?	nt
COC(=O)C/C=C\[C@@H](C)[C@@H](CO)NS(=O)(=O)c1ccc(C)cc1	i[11.6 µM]	i[11.5 µM]	i	i[11.6 µM]	i
CN1CCN(C(=S)NC(=O)c2ccc(C(C)(C)C)cc2)CC1	i	i	i	i	i
COc1cc(Cl)c(C)cc1Nc1nc2ccccc2c2nnc(C)n12	i	i	nt	i	nt
Cn1cc(/C=N/NC(=O)COc2ccccc2[N+](=O)[O-])c2ccccc21	i	?	i	?	35µM
Cc1noc(C)c1-c1ccc2ncnc(NCc3cccc(F)c3)c2c1	nt	nt	i	nt	i
COc1cccc(NC(=O)N(CCC(C)C)C2CCN(C(C)C)CC2)c1	i	i	nt	i	nt
Cc1ccccc1NC1=C/C(=N\S(=O)(=O)c2cccs2)c2ccccc2C1=O	i	8.9µM	-46	?	i
SMILES	Tau fibril FP	Tau ThT inhib	Coupling enz	Tau fluor counter	Sfp PPTase inh
COc1ccc(-c2noc(N3CCC(C(=O)N(C)c4cc(Cl)ccc4OC)CC3)n2)cc1	i	i	nt	i	nt
NC(=O)CSc1nnc(Cc2csc(Nc3ccccc3)n2)n1Cc1ccccc1	i	i	i	i	20µM
CC(C)(C)Nc1nc(C#N)nc(Nc2ccccc2)n1	nt	nt	i	nt	nt
Cc1cccc(OCC(=O)N/N=C\c2cc3c(cc2[N+](=O)[O-])OCO3)c1C	?	?	i	?	25µM
O=c1c2ccccc2oc2cc(O)c(C3COCC(CO)C(O)C(O)C3O)c(O)c12 (stereo not drawn)	i	i	i	i	79µM
Cc1ccc(-c2nc3ncccn3c2Nc2ccccc2C)o1	i	i	i	i	39.8µM
COc1ccc2cc(/C=C3\SC(=S)NC3=O)c(N3CCOCC3)nc2c1	i	16µM	i	i	i
